From the supplement of paper PMC6279402
± gives the standard deviation of the averaged measurements.

Tested on: A549
Experiment: relative viability (normalised to negative control = 1, bortezomib = 0) (fraction); higher = less cytotoxic
Details: inflammatory serum-free RHB-A with cytokines + LPS, 5 d + 24 h CellTiter-Blue
Experimental: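 A549 KRAS-mutant NSCLC cells, pre-treated 5 µM GSK126 or vehicle (DMSO), were seeded at 250 cells/well in 384-well plates in serum-free RHB-A medium with inflammatory cytokines/LPS and treated with Selleck kinase inhibitor and NCI oncology compounds at 30 or 300 nM in triplicate, refreshed at 48 h. Viability was read by CellTiter-Blue after 5 d plus 24 h and normalised per plate with cellHTS2 (mean of bortezomib positive control = 0, mean of negative control = 1).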

[1] = compound 30 nM, GSK126 pretreatment: 5 uM GSK126
[2] = compound 30 nM, GSK126 pretreatment: none (vehicle)
[3] = compound 300 nM, GSK126 pretreatment: 5 uM GSK126
[4] = compound 300 nM, GSK126 pretreatment: none (vehicle)

SMILES | relative viability [1] | relative viability [2] | relative viability [3] | relative viability [4]
CCN1CCN(C(=O)Cc2ccc(Nc3ncc(F)c(Nc4ccc(C(=O)Nc5ccccc5Cl)cc4)n3)cc2)CC1 [Aurora A Inhibitor I] | 0.988 ± 0.045 | 1.02 ± 0.032 | 0.808 ± 0.14 | 0.671 ± 0.027
Oc1ncc(N(CCCl)CCCl)c(O)n1 [Uracil mustard] | 0.792 ± 0.024 | 0.801 ± 0.027 | 0.81 ± 0.029 | 0.87 ± 0.03
O=P1(N(CCCl)CCCl)NCCCO1 (stereo not given) [Cyclophosphamide monohydrate; Cyclophosphamide] | 0.799 ± 0.035 | 0.813 ± 0.086 | 0.877 ± 0.031 | 0.941 ± 0.1
Cc1ccccc1-n1c(Cn2cnc3c(N)ncnc32)nc2cccc(C)c2c1=O | 0.828 ± 0.076 | 0.784 ± 0.083 | 0.79 ± 0.088 | 0.875 ± 0.056
C1CN1c1nc(N2CC2)nc(N2CC2)n1 [Triethylenemelamine] | 0.834 ± 0.081 | 0.834 ± 0.059 | 0.828 ± 0.012 | 0.918 ± 0.042
